Several values for one entry are separate records, joined by “and”; a condition that tells them apart may be missing. Identical values can stand only once. Inconclusive results are not listed. A call without a number means that no potency is given here. More than one record can exist for a structure, and the calls need not agree. Activity calls are given as the source filed them. Unless noted, calls follow the shape of the full dose curve.
Columns and labels:
[1] = Nuclear factor erythroid 2-related factor 2/antioxidant responsive element (Nrf2/ARE) small molecule agonists: qHTS cell viability counter screen in human keratinocytes (AID 1919968; active = well fitted curve in the direction sought with a large enough effect in the repeat runs; an effect the other way counts as inactive or inconclusive; also: nearly all actives have a fitted effect of over 55% in size; also: potency is read from the fitted curve at half-maximal effect)
In short: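 After a 5 h attachment period, ARE-reporter keratinocytes were dosed with compounds in DMSO and then cultured 23 h at 37 C. Cell viability came from CellTiter-Fluor signal read after a further 1 h.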

[2] = Nuclear factor erythroid 2-related factor 2/antioxidant responsive element (Nrf2/ARE) small molecule agonists: luciferase reporter gene qHTS assay in human keratinocytes (AID 1919969); also: nearly all actives have a fitted effect of over 35% in size; also: potency is read from the fitted curve at half-maximal effect
[3] = target: Gonadotropin-releasing hormone receptor (Homo sapiens) (UniProt P30968); experiment: Human gonadotropin-releasing hormone receptor (GnRHR) small molecule agonists, calcium flux assay in GnRHR-HEK293 cells (AID 1920063); also: nearly all actives have a fitted effect of over 35% in size; also: potency is read from the fitted curve at half-maximal effect
Chain of Gonadotropin-releasing hormone receptor (Homo sapiens) (P30968 whole entry, looked up): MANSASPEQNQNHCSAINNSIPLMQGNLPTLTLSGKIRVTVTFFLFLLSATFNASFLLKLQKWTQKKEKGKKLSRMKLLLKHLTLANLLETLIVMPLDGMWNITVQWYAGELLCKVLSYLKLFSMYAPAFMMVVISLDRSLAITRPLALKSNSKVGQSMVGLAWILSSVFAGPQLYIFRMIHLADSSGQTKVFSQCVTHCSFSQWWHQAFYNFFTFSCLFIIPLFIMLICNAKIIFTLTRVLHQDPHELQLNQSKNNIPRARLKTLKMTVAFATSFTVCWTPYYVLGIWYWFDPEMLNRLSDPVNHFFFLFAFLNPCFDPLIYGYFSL
In short: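 We seeded human GnRHR-expressing HEK293 cells for 18 hours, loaded them with calcium dye for an hour at 37 C, added test compounds, and recorded fluorescence intensity kinetically for three minutes.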

[4] = target: KiSS-1 receptor (Homo sapiens) (UniProt Q969F8); experiment: Human kisspeptin (KISS1R) small molecule agonists, calcium flux assay in KISS1R-HEK293 cells (AID 1920064; active = well fitted curve in the direction sought with a large enough effect in the repeat runs; an effect the other way counts as inactive or inconclusive)
Chain of KiSS-1 receptor (Homo sapiens) (Q969F8 whole entry, looked up): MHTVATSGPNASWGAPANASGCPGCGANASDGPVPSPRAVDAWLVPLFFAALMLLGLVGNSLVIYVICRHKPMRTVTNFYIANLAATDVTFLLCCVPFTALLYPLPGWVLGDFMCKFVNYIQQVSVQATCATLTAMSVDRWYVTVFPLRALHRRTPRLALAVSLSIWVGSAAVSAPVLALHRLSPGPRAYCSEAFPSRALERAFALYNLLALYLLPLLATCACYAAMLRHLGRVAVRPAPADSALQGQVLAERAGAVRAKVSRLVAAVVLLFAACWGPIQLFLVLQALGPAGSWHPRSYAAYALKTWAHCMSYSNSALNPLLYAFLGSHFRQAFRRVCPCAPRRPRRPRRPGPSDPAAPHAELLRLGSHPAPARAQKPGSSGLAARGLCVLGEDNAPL
In short: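 Kinetic calcium assay, 1 s sampling over 3 min at Ex/Em 480/540, in HEK293 cells engineered with human KISS1R; compounds delivered in DMSO after 1 h dye loading.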

[5] = G protein-coupled receptor (GPCR) small molecule agonists, calcium flux assay: HEK293 wild type cell line counter screen (AID 1920065)
In short: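 Calcium-sensitive dye, loaded 1 h at 37 C into cells cultured 18 h, reports compound-evoked calcium release as fluorescence (Ex/Em 480/540), measured over 3 min. Agonist mode; 15-point titrations, triplicate.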

[6] = p53 small molecule agonists, cell-based qHTS assay with human liver microsomes (AID 1963577)
In short: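 p53RE-bla cells, 4,000/well, compound added after 5 h, with human liver microsomes 0.5 mg/mL and NADPH 0.5 mg/mL final; 16 h at 37 C, then LiveBLAzer 2 h RT, fluorescence.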

[7] = p53 small molecule agonists, cell-based qHTS assay with rat liver microsomes (AID 1963578); also: potency is read from the fitted curve at half-maximal effect
In short: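 p53RE-bla cells, 4,000/well, pre-incubated 5 h, then given compounds plus rat liver microsomes (0.5 mg/mL final) and NADPH (0.5 mg/mL final). Incubation 16 h at 37 C; beta-lactamase reporter read by LiveBLAzer fluorescence after 2 h at room temperature.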

[8] = p53 small molecule agonists, cell-based qHTS assay with human liver microsomes: qHTS cell viability counter screen (AID 1963579); also: nearly all actives have a fitted effect of over 45% in size; also: potency is read from the fitted curve at half-maximal effect
In short: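 p53RE-bla cells, 4,000/well, dosed 5 hours after plating, with human liver microsomes (0.5 mg/mL final) plus NADPH (0.5 mg/mL final), 16 hours at 37 C. Viability read as CellTiter-Glo luminescence after 30 min at room temperature.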

[9] = p53 small molecule agonists, cell-based qHTS assay with rat liver microsomes: qHTS cell viability counter screen (AID 1963580); also: nearly all actives have a fitted effect of over 45% in size; also: potency is read from the fitted curve at half-maximal effect
In short: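 Viability is assessed in parallel with the p53 reporter read: HCT-116 p53RE-bla cells receive compounds plus rat microsomes and NADPH (0.5 mg/mL final apiece), incubate 16 h at 37 C, and then CellTiter-Glo luminescence is recorded.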

[10] = p53 small molecule agonists, cell-based qHTS assay: qHTS cell viability counter screen (AID 1963581); also: nearly all actives have a fitted effect of over 45% in size
In short: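 Following 5 h attachment, HCT-116 p53RE-bla cells took up compound for 16 h at 37 C; the reporter was read with B/G FRET substrate (2 h RT), and viability then via CellTiter-Glo ATP luminescence.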

[11] = target: 5-hydroxytryptamine receptor 2A (Homo sapiens) (UniProt P28223); experiment: 5-hydroxytryptamine receptor 2A (HTR2A) small molecule agonists, cell-based qHTS assay (AID 1963587); also: nearly all actives have a fitted effect of over 30% in size; also: potency is read from the fitted curve at half-maximal effect
Chain of 5-hydroxytryptamine receptor 2A (Homo sapiens) (P28223 whole entry, looked up): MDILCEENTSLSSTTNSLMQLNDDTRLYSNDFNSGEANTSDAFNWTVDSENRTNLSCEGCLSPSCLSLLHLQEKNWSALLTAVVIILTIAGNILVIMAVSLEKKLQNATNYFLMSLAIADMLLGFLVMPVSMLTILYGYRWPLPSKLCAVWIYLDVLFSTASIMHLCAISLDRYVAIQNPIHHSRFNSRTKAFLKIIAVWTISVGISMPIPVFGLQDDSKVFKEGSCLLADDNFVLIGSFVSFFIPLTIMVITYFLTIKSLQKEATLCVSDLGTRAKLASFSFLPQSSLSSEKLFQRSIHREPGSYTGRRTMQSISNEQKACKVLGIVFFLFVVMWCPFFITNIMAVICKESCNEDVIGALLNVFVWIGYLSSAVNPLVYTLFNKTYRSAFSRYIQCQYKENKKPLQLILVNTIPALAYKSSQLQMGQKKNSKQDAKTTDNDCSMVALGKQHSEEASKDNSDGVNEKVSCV
In short: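 CHO cells stably expressing human HTR2A, plated 18 h, loaded with calcium dye 1 h at 37 C. Agonist mode: compounds added and intracellular calcium fluorescence recorded kinetically for 2 min at 1 sec intervals.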

[12] = target: Muscarinic acetylcholine receptor M1 (Homo sapiens) (UniProt P11229); experiment: Cholinergic receptor muscarinic 1 (CHRM1) small molecule antagonists, cell-based qHTS assay (AID 1963588); also: nearly all actives have a fitted effect of over 40% in size; also: potency is read from the fitted curve at half-maximal effect
Chain of Muscarinic acetylcholine receptor M1 (Homo sapiens) (P11229 whole entry, looked up): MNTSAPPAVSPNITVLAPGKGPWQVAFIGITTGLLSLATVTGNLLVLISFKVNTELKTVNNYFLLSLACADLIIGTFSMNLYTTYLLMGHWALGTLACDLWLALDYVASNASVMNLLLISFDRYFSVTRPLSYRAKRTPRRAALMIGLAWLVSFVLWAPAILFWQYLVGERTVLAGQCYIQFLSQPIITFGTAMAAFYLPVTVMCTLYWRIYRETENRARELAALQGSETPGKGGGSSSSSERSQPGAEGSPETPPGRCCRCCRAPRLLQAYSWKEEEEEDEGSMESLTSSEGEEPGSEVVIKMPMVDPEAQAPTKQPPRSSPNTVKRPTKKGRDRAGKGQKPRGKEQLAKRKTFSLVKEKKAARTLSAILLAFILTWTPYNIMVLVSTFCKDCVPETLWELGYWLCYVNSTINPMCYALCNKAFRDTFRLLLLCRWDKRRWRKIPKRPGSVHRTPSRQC
In short: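 CHRM1-CHO calcium-flux assay, antagonist mode. Cells were seeded 18 h, dye-loaded 1 h at 37 C and given compound for 5 min at RT, then acetylcholine was added at 50nM. FDSS fluorescence was read 3 min; 15 concentrations, three runs.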

[13] = target: Muscarinic acetylcholine receptor M1 (Homo sapiens) (UniProt P11229); experiment: Cholinergic receptor muscarinic 1 (CHRM1) small molecule agonists, cell-based qHTS assay (AID 1963589); also: nearly all actives have a fitted effect of over 35% in size
In short: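 Measures agonist-induced intracellular calcium rise. Stable human CHRM1 CHO line, 1 h dye load at 37 C, compounds from DMSO, kinetic fluorescence read.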

[14] = cAMP Responsive Elements (CRE) small molecule agonists, cell-based qHTS assay (AID 1963590)
In short: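 A CRE-responsive beta-lactamase reporter in HEK 293T cells was used. Treatment ran 3 h at 37 C; detection used LiveBLAzer B/G FRET substrate for 2 h at room temperature.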

[15] = cAMP Responsive Elements (CRE) small molecule antagonists, cell-based qHTS assay (AID 1963591; active = well fitted inhibition curve with a large enough effect in the signal ratio in the repeat runs, not every such curve was filed as active; the % refers to the signal ratio)
In short: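 HEK293T cells carrying a CRE-driven beta-lactamase reporter receive compound and NKH477 (0.25 uM final) for 3 h. Fluorescence from LiveBLAzer B/G FRET substrate is read after 2 h at room temperature.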

[16] = target: Beta-2 adrenergic receptor (Homo sapiens) (UniProt P07550); experiment: Adrenergic beta2 receptor (ADRB2) small molecule antagonists, cell-based qHTS assay (AID 1963592); also: series mostly up to about 92 µM; nearly all actives have a fitted effect of over 50% in size
Chain of Beta-2 adrenergic receptor (Homo sapiens) (P07550 whole entry, looked up): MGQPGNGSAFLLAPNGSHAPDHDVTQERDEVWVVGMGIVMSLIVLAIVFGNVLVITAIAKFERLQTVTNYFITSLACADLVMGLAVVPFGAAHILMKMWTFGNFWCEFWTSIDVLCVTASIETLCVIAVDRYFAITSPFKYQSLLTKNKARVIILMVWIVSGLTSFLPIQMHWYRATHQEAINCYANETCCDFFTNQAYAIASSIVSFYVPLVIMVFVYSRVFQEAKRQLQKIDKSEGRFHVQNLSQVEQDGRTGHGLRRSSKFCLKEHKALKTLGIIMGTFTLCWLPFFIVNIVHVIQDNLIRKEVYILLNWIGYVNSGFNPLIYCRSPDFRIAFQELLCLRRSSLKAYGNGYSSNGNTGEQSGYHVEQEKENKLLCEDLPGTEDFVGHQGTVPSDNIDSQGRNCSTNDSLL
In short: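 Cells (CHO, stable ADRB2 overexpression) incubated 18-20hr at 37C; compounds added from DMSO; agonist mix (1nM isoproterenol, 100uM IBMX, 25uM Ro-20-1724) added; 0.5hr RT; d2-cAMP and anti-cAMP-cryptate added; 1hr RT; 665/615 nm read.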

[17] = target: D(2) dopamine receptor (Homo sapiens) (UniProt P14416); experiment: Dopamine D2 receptor (DRD2) small molecule antagonists, cell-based qHTS assay (AID 1963595; active = well fitted inhibition curve with a large enough effect in the signal ratio in the repeat runs, with a control signal flat; the % refers to the signal ratio; also: potency is read from the fitted curve at half-maximal effect)
Chain of D(2) dopamine receptor (Homo sapiens) (P14416 whole entry, looked up): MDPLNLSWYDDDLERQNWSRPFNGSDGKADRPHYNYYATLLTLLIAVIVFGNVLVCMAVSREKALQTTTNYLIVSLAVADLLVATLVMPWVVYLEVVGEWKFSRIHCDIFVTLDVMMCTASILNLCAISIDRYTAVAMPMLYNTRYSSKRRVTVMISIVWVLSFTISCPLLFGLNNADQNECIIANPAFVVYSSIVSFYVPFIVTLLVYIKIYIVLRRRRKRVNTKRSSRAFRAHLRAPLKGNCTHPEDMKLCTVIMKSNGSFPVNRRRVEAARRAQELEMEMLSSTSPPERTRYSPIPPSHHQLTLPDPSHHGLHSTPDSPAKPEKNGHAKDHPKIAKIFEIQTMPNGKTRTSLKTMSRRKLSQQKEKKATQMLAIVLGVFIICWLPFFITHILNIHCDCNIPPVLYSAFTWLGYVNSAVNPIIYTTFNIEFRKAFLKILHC
In short: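 Stable D2 receptor HEK293 line, 24 h after seeding. Compound preincubated 10 min, then quinpirole (12 nM) with forskolin analogue NKH477 (200 nM), 30 min, room temperature. Detection by time-resolved FRET of cAMP.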

[18] = target: 5-hydroxytryptamine receptor 2A (Homo sapiens) (UniProt P28223); experiment: 5-hydroxytryptamine receptor 2A (HTR2A) small molecule antagonists, cell-based qHTS assay (AID 1963586); also: nearly all actives have a fitted effect of over 45% in size
In short: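 Antagonist-mode intracellular calcium assay: DOI (4 nM) added after 5 min compound pre-incubation at room temperature to dye-loaded HTR2A-CHO cells. Fluorescence followed for 3 min, sampled every second.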

[19] = target: D(2) dopamine receptor (Homo sapiens) (UniProt P14416); experiment: Dopamine D2 receptor (DRD2) small molecule agonists, cell-based qHTS assay (AID 1963594); also: nearly all actives have a fitted effect of over 35% in size
In short: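 HEK293 cells stably expressing human DRD2, pre-treated with PDE inhibitor Ro20-1724 (0.1 mM final) and compound 10 min at room temperature, then stimulated with NKH477 (200nM […]) for 30 min. cAMP read by HTRF (665/620 nm).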

[20] = p53 small molecule agonists, cell-based qHTS assay (AID 1963582; active = well fitted activation curve with a large enough effect in the signal ratio in the repeat runs, not every such curve was filed as active; the % refers to the signal ratio)
In short: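 In this cell-based concentration-response screen, a p53 response element drives beta-lactamase; cells received DMSO-borne compounds after 5 h culture and were incubated a further 16 h before FRET substrate development.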

Row | Structure (SMILES) | Potency [1] | Potency [2] | Potency [3] | Potency [4] | Potency [5] | Potency [6] | Potency [7] | Potency [8] | Potency [9] | Potency [10] | Potency [11] | Potency [12] | Potency [13] | Potency [14] | Potency [15] | Potency [16] | Potency [17] | Potency [18] | Potency [19] | Potency [20]
1 | Nc1ccc(Br)cc1 | inactive | 68.5 µM (active) and inactive | inactive | inactive | inactive | inactive | inactive | inactive | inactive | inactive | inactive | inactive | inactive | inactive | inactive | inactive | inactive |  |  | 
2 | Clc1ccc(C(c2ccccc2Cl)C(Cl)(Cl)Cl)cc1 (configuration not stated) | 43.5 µM (active) | inactive | inactive | inactive | inactive | inactive | inactive | inactive | inactive | inactive |  | inactive | inactive |  | inactive | inactive | inactive | inactive | inactive | 
3 | O=[N+]([O-])c1cc(Cl)c(Cl)c(Cl)c1 | inactive | inactive | inactive | inactive | inactive | inactive | inactive | inactive | inactive | inactive | inactive | inactive | inactive | inactive | inactive | inactive | inactive | inactive | inactive | 
4 | CCSC(=O)N1CCCCCC1 | inactive | 37.5 µM (active) and inactive | inactive | inactive | inactive | inactive | 4.99 µM (active) and 2.57 µM (active) | inactive | inactive | inactive | inactive | inactive | inactive | inactive | inactive | inactive | inactive |  | inactive | 
5 | Nc1cccc2ccccc12 | inactive | inactive and 61.1 µM (active) | inactive | inactive | inactive | inactive | inactive | inactive | inactive | inactive | inactive | inactive |  |  | inactive | inactive | inactive |  | inactive | 
6 | CC(C)(N)Cc1ccccc1Cl | inactive | inactive | inactive | inactive | inactive | inactive | inactive | inactive | inactive |  | inactive | inactive | inactive |  |  | inactive |  | inactive | inactive | inactive
7 | Clc1ccc(C(Cl)(Cl)Cl)cc1 | inactive | inactive | inactive | inactive | inactive | inactive | inactive | inactive |  | inactive | inactive | inactive | inactive | inactive | inactive | inactive | inactive | inactive | inactive | inactive
8 | CC(C)Nc1nc(Cl)nc(NC(C)C)n1 | inactive | inactive | inactive | inactive | inactive | inactive | inactive | inactive | inactive |  | inactive | inactive | inactive | inactive | inactive | inactive |  |  | inactive | inactive
9 | CCCCCCCCOC(=O)c1ccc(C(=O)OCCCCCCCC)c(C(=O)OCCCCCCCC)c1 | inactive | inactive | inactive | inactive | inactive | inactive | inactive | inactive | inactive |  | inactive | inactive | inactive |  | inactive | inactive | inactive | inactive | inactive | inactive
10 | CN(C)C(=O)Nc1cccc(C(F)(F)F)c1 | inactive | inactive | inactive | inactive | inactive | inactive | inactive | inactive | inactive |  | inactive |  | inactive | inactive | inactive | inactive | inactive | inactive | inactive | inactive
11 | O=C1C2(Cl)C3(Cl)C4(Cl)C(Cl)(Cl)C5(Cl)C3(Cl)C1(Cl)C5(Cl)C24Cl (configuration not stated) | 19 µM (active) and 29.3 µM (active) | inactive | 38.3 µM (active) | inactive | inactive | inactive | inactive | 31.9 µM (active) and inactive | 45 µM (active) |  | 54 µM (active) and 46.9 µM (active) | 29.3 µM (active) and 20.2 µM (active) |  |  |  | inactive |  |  | inactive | 
12 | CC1OC(C)OC(C)O1 (configuration not stated) | inactive | inactive | inactive | inactive | inactive | inactive | inactive | inactive | inactive |  | inactive | inactive | inactive | inactive | inactive | inactive | inactive | inactive | inactive | inactive
13 | O=P(O)(Oc1ccccc1)Oc1ccccc1 | inactive | inactive | inactive | inactive | inactive | inactive | inactive | inactive | inactive |  | inactive | inactive | inactive | inactive | inactive | inactive | inactive | inactive | inactive | inactive
14 | CCCCCCCCCCCCCCCC[n+]1ccccc1 | 29.8 µM (active) [middle of 4 runs] | inactive | 25.7 µM (active) and 38.9 µM (active) and 17.1 µM (active) | inactive | inactive | inactive | inactive | 36.3 µM (active) and 40.2 µM (active) and inactive | 42.7 µM (active) and inactive |  |  |  |  |  |  | inactive | inactive and 60.3 µM (active) |  | inactive | inactive
15 | O=C(NCNC(=O)NC1C(=O)NC(=O)N1CO)NC1C(=O)NC(=O)N1CO (configuration not stated) | inactive | inactive | inactive | inactive | inactive | inactive | inactive | inactive | inactive |  |  | inactive | inactive | inactive | inactive | inactive | inactive | inactive | inactive | inactive
